Results reported in article PMC4552634, “A New Set of Chemical Starting Points with Plasmodium falciparum Transmission-Blocking Potential for Antimalarial Drug Discovery” (PLoS ONE, 2015).
In all, about 13,000 compounds went through this assay and about 3,200 (25%) showed an effect of 50% or more. Some of the results follow.

Tested on: P. falciparum stage V gametocytes
Design: BacTiter-Glo ATP luminescence viability of purified stage V gametocytes in 384-well plates, per cent inhibition versus DMSO
Conditions: 48 h, 5 µM; inhibitor

| Compound | % Inhibition [%] |
| --- | --- |
| Cc1ccc2c(=O)n(C)c(=O)n(C)c2n1 [TCMDC-123937] | 60.67 |
| CN(CCCCCN1CCC(NC(=O)Nc2ccc(C(F)(F)F)cc2)C1)C(=O)/C=C/c1ccc(Cl)c(Cl)c1 (centres unmarked) [TCMDC-139531] | 79.06 |
| O=C(CCc1cccc(O)c1)NCC(NCCCNc1cc(=O)c2ccccc2[nH]1)c1cc(Br)cc(Br)c1 (stereo not drawn) [TCMDC-140319] | -27.67 |
| CC(C)C[C@H](NC(=O)c1ccc(OCCN2CCOCC2)cc1)C(=O)N[C@H](/C=N/N1CCNC1=O)CCc1ccccc1 [TCMDC-136156] | 19.17 |
| CCCCCCCN1CC[C@@H](C[C@H](N)Cc2ccnc3ccc(OC)cc23)[C@@H](CC)C1 [TCMDC-139827] | 11.08 |
| COc1cccc(Nc2nc(NCCO)c3ccccc3n2)c1.Cl [TCMDC-124573] | 23.38 |
| O=C(Nc1cccc(CN2CCCN(Cc3ccccc3)CC2)c1)c1cc2ccccc2s1 [TCMDC-141864] | -29.46 |
| O=C(c1cncc(-c2ccccc2)c1)N(Cc1cncn1Cc1ccccc1F)CC1CC1 [TCMDC-132464] | 14.15 |
| COc1ccc(CN2CCC(NCc3ccc(C(F)(F)F)cc3)CC2)cc1 [TCMDC-141653] | 11.64 |
| CN1CCN(Cc2cccc(-c3ccc4c(Nc5ccc(Oc6ccccc6)cc5)ccnc4c3)c2)CC1 [TCMDC-138476] | 95.08 |
| CCCOc1c(CCNCCCCNCCc2ccc3ccccc3c2OCCC)ccc2ccccc12 [TCMDC-137950] | 113.4 |
| CC(C)CNCc1ccc(-c2cccc(CN(C(=O)Nc3ccccc3)C3CCN(Cc4ccccc4)CC3)c2)cc1 [TCMDC-140585] | 74.29 |
| COc1ccc(S(=O)(=O)NC2CCN(c3ccc(C(F)(F)F)cc3NC(=O)OCC(C)C)CC2)cc1 [TCMDC-134275] | 14.87 |
| Cc1ccnc(NC(c2cccc(OCc3ccccc3)c2)c2ccc3cccnc3c2O)c1 (centres unmarked) [TCMDC-125558] | 93.78 |
| CN(C)CCCOc1cccc(NC(=O)Nc2ccc(-c3ccccc3)cc2)c1 [TCMDC-139539] | -65.39 |
| CC(=O)Nc1ccc(CNC2Cc3ccc(-c4ccc(Cl)c(Cl)c4)cc3C2)cc1 (stereo not drawn) [TCMDC-133070] | 12.53 |
| O=C(NCc1cccc(F)c1)Nc1cccc(-c2cccc(-c3nc4ccccc4[nH]3)c2)c1 [TCMDC-133290] | 0.3342 |
| CC1(C)CC2CC(C)(CN2C(=O)c2cc(C(C)(C)C)nn2Cc2ccccc2)C1 (centres unmarked) [TCMDC-133777] | -28.49 |
| CN1CCCC(CN2CCN(Cc3ccc(-c4ccc(-c5nc6ccc(F)cc6[nH]5)s4)cc3)CC2)C1 (stereo not drawn) [TCMDC-133892] | 66.7 |
| COc1ccc(NC(=O)N2CCN(CCCCCNC(=O)/C=C/c3ccc(C(F)(F)F)cc3)CC2)cc1Cl [TCMDC-136097] | -39.25 |
| CC(C)COc1ccc(Cl)cc1Cc1nc(-c2nc3nc(N4CCN(C)CC4)ccc3[nH]2)cs1 [TCMDC-136876] | 6.698 |
| COc1ccc2nccc([C@@H](O)CN3CCC(NC(=O)c4nc(Cl)c(Cl)c(N)c4Cl)CC3)c2c1 [TCMDC-140771] | 4.246 |
| Cn1c(=N)cc(-c2ccc(Br)cc2)c2c(=O)[nH]c(N)nc21 [TCMDC-137743] | 6.431 |

| Compound | % Inhibition [%] |
| --- | --- |
| CN1CCC(N(Cc2ccc(-c3ccc(C(F)(F)F)cc3)nc2)C(=O)Cn2c(CCc3cccc(F)c3F)cc(=O)c3ccccc32)CC1 [TCMDC-141407] | 27.49 |
| Nc1ncnc2occ(-c3ccc(NC(=O)Nc4cc(C(F)(F)F)ccc4F)cc3)c12 [TCMDC-141371] | 14.45 |
| CCNc1cc(C)nc(Nc2ccc(NC(=O)C3CCCC3)cc2)n1 [TCMDC-124980] | -0.5513 |
| Cc1cn(CC(=O)Nc2cccc(-c3cccc(-c4nc5ccc(C(F)(F)F)cc5[nH]4)c3)c2)c(=O)[nH]c1=O [TCMDC-137036] | 18.51 |
| CCc1cn2c3c(cc(C(=O)N[C@@H](Cc4cccc(F)c4)[C@H](O)CNC4CC4)cc13)N(C)S(=O)(=O)CC2 [TCMDC-135651] | -23.22 |
| CS(=O)(=O)N(c1ccccc1)c1cc(C(=O)N[C@@H](Cc2ccccc2)[C@H](O)CNC2CC2)cc(N2CCCC2=O)c1 [TCMDC-138891] | 19.46 |
| CN(C)c1ccc(CN2CCCC(CNC(=O)c3ccc(-c4cccc(C(F)(F)F)c4)s3)C2)cc1 (stereo not drawn) [TCMDC-134324] | 98.4 |
| CCCNCc1ccc(-c2ccc(CN(C(=O)c3nn(-c4ccccc4)nc3C)C(C)CN(C)C)cc2)nc1 (centres unmarked) [TCMDC-141551] | 64.23 |
| O=C(/C=C/c1ccc(Cl)c(Cl)c1)N1CCC(CN2CCC(Cc3cc4ccccc4[nH]3)CC2)CC1 [TCMDC-140231] | 13.2 |
| CC(Cc1ccc(OCCCCOc2ccccc2)cc1)NCCc1ccc(Oc2ccccc2)cc1 (centres unmarked) [TCMDC-140021] | 88.65 |
| O=C(/C=C/c1ccc(Cl)cc1)NCCCCCN1CCN(C(=O)Nc2ccc(Cl)c(C(F)(F)F)c2)CC1 [TCMDC-136093] | 12.32 |
| CCc1c(CCNC/C=C/C=C/CNCCc2ccc(OC)c(OC)c2CC)ccc(OC)c1OC [TCMDC-132061] | 102.8 |
| CN(CCC(CCN1CCC(c2c[nH]c3ccccc23)CC1)c1ccccc1)C(=O)Nc1ccc(Cl)c(Cl)c1 (centres unmarked) [TCMDC-139625] | -72.07 |
| Cc1nc(Nc2ccc(C)c(Cl)c2)c2c(C)noc2n1 [TCMDC-125162] | 15.95 |
| CN1CCCc2ccc(NC(=O)c3cnc(-c4ccccc4)cn3)cc21 [TCMDC-141218] | -34.46 |
| CCn1cc(C=C2Oc3c(ccc(O)c3CN3CCCCC3)C2=O)c2ccccc21 [TCMDC-124888] | 37.53 |
| CC(C)(CNCc1ccc(Cl)cc1)c1nc(-c2ccc(Cl)c(O)c2)c(-c2ccncc2)[nH]1 [TCMDC-140548] | -50.17 |
| Cc1ccc(-c2cc(C(=O)Nc3ccc(S(=O)(=O)N(C)Cc4ccccc4)cc3)[nH]n2)c(O)c1 [TCMDC-125181] | -25.99 |
| CSc1nnc2n(Cc3ccccc3)c(=O)c3c(n12)-c1ccccc1CC31CCCCC1 [TCMDC-125076] | -1.112 |
| O=C(Cc1ccsc1)NCC(c1ccccc1Cl)c1c[nH]c2ccccc12 (stereo not drawn) [TCMDC-125251] | 11.67 |
| O=C(Nc1cccc(CN2CCN(Cc3cccc(O)c3)CC2)c1)c1ccc(Cl)c(Cl)c1 [TCMDC-134618] | 76.18 |
| COc1ccc2ncc(C)c(CCN3CCC(NCc4ccc5c(n4)NC(=O)CS5)CC3)c2c1 [TCMDC-134648] | 44.1 |
| COc1ccc(C(C)Nc2nc(N)c3cc(OC)c(OC)cc3n2)cc1.Cl (centres unmarked) [TCMDC-131891] | 10.29 |

| Compound | % Inhibition [%] |
| --- | --- |
| N#Cc1ccc(-n2cc(C(=O)Nc3ccc4c(c3)CCN(C3CCC3)CC4)c(C(F)(F)F)n2)cc1 [TCMDC-136080] | 23.35 |
| Cc1cc(C(=O)CN2C(=O)NC3(CCOc4ccccc43)C2=O)c(C)n1Cc1ccc(F)cc1 (stereo not drawn) [TCMDC-125246] | -0.05637 |
| c1ccc2c(CNc3ccnc(NCc4cccc5ccccc45)n3)cccc2c1 [TCMDC-131861] | 43.11 |
| COc1cccc(C(=O)N2CCOC(CCN3CCC(c4ccccc4)CC3)(c3ccc(Cl)c(Cl)c3)C2)c1 (centres unmarked) [TCMDC-135336] | -36.5 |
| CC1CN(Cc2ccc(-c3ccc(-c4nc5cc(F)ccc5[nH]4)cc3)cc2)CC(C)O1.O=C(O)C(F)(F)F (centres unmarked) [TCMDC-133831] | -15.75 |
| CCn1c(-c2ccccc2)cc2nnc3ccccc3c21 [TCMDC-138220] | 3.318 |
| O=C(NCc1cccc2ccccc12)c1ccc(CNC2CCN(Cc3ccccc3)CC2)cc1 [TCMDC-140789] | -3.964 |
| O=C(/C=C/c1ccc(Cl)c(Cl)c1)NCCCCCN1CCC(NC(=S)Nc2ccc(F)cc2F)CC1 [TCMDC-135900] | 33.5 |
| Cc1cc(OCCCN2CCC(NS(=O)(=O)c3ccc(Cl)c(Cl)c3)CC2)c2ccccc2n1 [TCMDC-136278] | -51.1 |
| COc1ccc(-c2ccc(NC(=O)c3ccc(Cl)cc3)cc2)cc1CN1CCN(C)CC1 [TCMDC-132512] | 92.99 |
| CC(C)[C@H](NC(=O)c1ccc(O)c(-c2ccc(Cl)c(Cl)c2)c1)C(=O)NCCN1CCOCC1 [TCMDC-140850] | -3.222 |
| Clc1ccc(Cn2nc(Br)nc2Br)c(Cl)c1 [TCMDC-125047] | -61.09 |
| Cc1ccc(Nc2nccc(N(C)c3ccc4c(c3)nc(NC(=O)Cc3ccc(Cl)c(Cl)c3)n4C)n2)cc1S(N)(=O)=O [TCMDC-141965] | -9.254 |
| O=C(/C=C/c1ccc(Cl)c(Cl)c1)NCC1CCN(Cc2ccc(O)cc2)CC1 [TCMDC-141740] | 34.51 |
| O=C(NC1CCC(CCN2Cc3cccc(C(F)(F)F)c3C2)CC1)c1cccc(-c2cccnc2)c1 (stereo not drawn) [TCMDC-139602] | -51.73 |
| CCn1ccc2c(N3CCCCS3(=O)=O)cc(C(=O)N[C@@H](Cc3ccccc3)[C@H](O)CNC3CCCCC3)cc21 [TCMDC-135314] | 53.3 |
| Fc1cc(Cl)ccc1Nc1ccnc2cc(-c3scnc3CNCCN3CCOCC3)ccc12 [TCMDC-138442] | 15.08 |
| CCCN(CCC)C(=O)c1cc(C(=O)N[C@@H](Cc2ccccc2)[C@H](O)CNCc2cccc(C(F)(F)F)c2)cc(N2CCCCS2(=O)=O)c1 [TCMDC-138883] | -16.54 |
| O=C1c2ccccc2-n2c1nc1ccccc1c2=O [TCMDC-125859] | -11.25 |
| NCCCNc1nc(Nc2cccc(C(N)=O)c2)c2c(=O)[nH]ccc2n1 [TCMDC-135053] | 0.6256 |
| CC(C)Cn1c(Sc2ccc(C#N)c([N+](=O)[O-])c2)nnc1-c1cccs1 [TCMDC-135575] | 26.53 |
| CCCC(=O)NC(c1ccc(C(C)C)cc1)c1ccc2cccnc2c1O (centres unmarked) [TCMDC-123884] | 62.61 |
